Screens: PubChem BioAssay, National Center for Advancing Translational Sciences (NCATS)
Compounds with a hit are over-represented: about 15% of the library has one in this group of screens.
ELG1 repair inh – ELG1-dependent DNA repair inhibition; HEK293T ELG1-luciferase reporter, luminescence, 16 h; DNA damage induced by 5-fluorouridine; Potency, µM (highest dose often 46.1 µM), hits mostly inhibitors; 330,000 compounds, 2.3% hits; AID 504467; note: nearly all actives have a fitted effect of over 55% in size
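Luminescence from the luciferase reporter, measured 30 min after ONE-Glo reagent at room temperature, was the read-out. Beforehand, 2,000 cells per well were exposed for 16 hr at 37 °C to 5-fluorouridine together with compound or vehicle.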
DT40 TDP1 CPT – DT40-hTDP1 cell growth loss with CPT. chicken DT40 Tdp1-/-;hTDP1 cells + 20 nM CPT, ATP luminescence, 48 h. Potency, µM (top dose mostly 46.2 µM), actives largely listed as inhibitors. 420,000 compounds, 12% hits. AID 686979; note: nearly all actives have a fitted effect of over 55% in size
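Chicken DT40 Tdp1-/- cells complemented with human TDP1, 400 cells/well, exposed to compounds plus 20 nM camptothecin for at least 48 h at 37 C; viability read as ATP content by CellTiter-Glo luminescence.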
DT40 TDP1 no CPT – qHTS for Inhibitors of human tyrosyl-DNA phosphodiesterase 1 (TDP1): qHTS in cells in absence of CPT | DT40 Tdp1-/- hTDP1 cells, no CPT, ATP luminescence, 48 h | Potency, µM (doses to about 46.2 µM), usual class: inhibitors | 420,000 compounds, 15% hits; note: nearly all actives have a fitted effect of over 55% in size
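DT40 Tdp1-/-;hTDP1 cells, no CPT (DMSO vehicle only), 400 cells/well; compounds pin-transferred; ≥48 hr, 37 °C; CellTiter-Glo 30 min RT dark, luminescence read.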
ALOX12 inh – inhibitors of human 12S-lipoxygenase ALOX12; 580,000 compounds, 1.1% hits; purified 12hLO, xylenol orange hydroperoxide absorbance; P18054; Potency, µM (doses to about 108 µM), actives largely listed as inhibitors
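Purified human 12hLO (150 nM final) in 25 mM Hepes, 0.01% Triton X-100, pH 7.0 was preincubated 15 min at room temperature with compound. Then 40 uM arachidonic acid was added, 30 min. Hydroperoxide was read by Fe-XO absorbance ratio 573/405 nm.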
RORg inh – blocks mouse ROR gamma transcriptional activity. P51450. Drosophila S2 Gal4-RORgamma UAS-luciferase reporter, 20 h. AID 2551. Potency, µM (doses to about 53.6 µM), hits mostly inhibitors. 310,000 compounds, 5.4% hits; note: nearly all actives have a fitted effect of over 60% in size
Target sequence (P51450 whole entry, looked up, the tested form may be a part): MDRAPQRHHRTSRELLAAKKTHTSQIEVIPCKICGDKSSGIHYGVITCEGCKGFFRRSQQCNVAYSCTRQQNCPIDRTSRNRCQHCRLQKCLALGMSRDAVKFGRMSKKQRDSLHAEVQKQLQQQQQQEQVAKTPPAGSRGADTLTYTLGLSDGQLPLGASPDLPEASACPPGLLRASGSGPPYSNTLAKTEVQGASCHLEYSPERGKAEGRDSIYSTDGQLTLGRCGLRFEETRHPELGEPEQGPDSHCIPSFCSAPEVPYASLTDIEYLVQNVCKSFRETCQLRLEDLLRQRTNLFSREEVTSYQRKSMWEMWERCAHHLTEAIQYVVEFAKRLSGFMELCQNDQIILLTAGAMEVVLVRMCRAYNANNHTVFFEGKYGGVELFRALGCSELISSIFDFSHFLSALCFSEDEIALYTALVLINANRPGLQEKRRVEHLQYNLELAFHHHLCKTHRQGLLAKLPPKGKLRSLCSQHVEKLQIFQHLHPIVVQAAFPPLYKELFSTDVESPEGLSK
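Schneider cells (Drosophila), stable Gal4 DBD–ROR gamma + UAS-luc; 1 hr cmpd preincubation; Cu2+ induction 700 uM final; 20 hr ambient; luminescence.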
VP16 counter – counter-screen for ROR gamma inhibitors: Gal4-VP16 reporter. 310,000 compounds, 3.5% hits. Drosophila S2 Gal4-VP16 UAS-luciferase, luminescence, 20 h. Potency, µM (titrated, usually from 53.6 µM), most hits filed as inhibitors. AID 2546;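 note: Gal4-VP16 expression switched on by copper sulfate through the metallothionein promoter; nearly all actives have a fitted effect of over 50% in size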
Hits are given with their value; . = inactive; ? = inconclusive; / = no result given; [ ] = remark or other dose. Calls come from the whole dose curve; as a rule, active = well fitted curve in the direction sought with a large enough effect; inconclusive = small, poorly fitted or top-dose-only effect, or another doubt; inactive = no such curve, though single readings can be large; an effect the other way counts as inactive or inconclusive.

SMILES	ELG1 repair inh	DT40 TDP1 CPT	DT40 TDP1 no CPT	ALOX12 inh	RORg inh	VP16 counter
O=C(Cc1ccc(F)cc1)Nc1ccccc1N1CCCC1	.	?	?	.	.	.
CC1=NOC(=O)/C1=C\c1ccc(-c2ccc(Br)cc2)o1	.	13µM	12µM	45µM	?	?
CCOc1cc(N2CCOCC2)c(OCC)cc1NC(=O)c1ccc(C)cc1	?	?	9.2µM	.	.	?
CCC(C)NC(=O)c1ccccc1-c1ncc(-c2ccccc2F)o1 (centres undefined)	/	/	/	.	/	/
COc1ccc(Cl)cc1C(=O)N1CCC2(CC1)NC(=O)N(c1ccccc1Cl)N2	/	/	/	1.8µM	/	/
C=CCN1C(=O)C(Cc2ccc(F)cc2)S/C1=N/N=C/c1cccs1 (centres undefined)	.	.	29µM	.	.	.
COc1cc(C)c(NC(=O)COc2cccc3c2OC(C)(C)C3)cc1OC	18.3µM	16.4µM	11.6µM	/	/	/
O=C(Nc1ccc(F)c(Cl)c1)C1Cc2c(-c3ccco3)ccnc2O1 (centres undefined)	/	23.1µM	14.6µM	?	/	/
COCCNC(=S)N/N=C(\C)c1ccc2cc(OC)ccc2c1	?	13µM	26µM	35µM	1µM	1µM
COC[C@@H]1CN(C(=O)c2c(C)noc2C)C[C@H]1c1ccncc1	/	/	/	.	/	/
O=C(NC(=S)Nc1ccccc1)c1cc(-c2ccccc2)nc2ccccc12	.	29.1µM	?	?	0.282µM	4.47µM
Cc1ccc(C)c(NC(=O)C(Sc2ccccc2)c2ccccc2)c1 (centres undefined)	/	/	/	.	/	/
CC(C)CCn1c(NCCc2ccccc2)nc2c1c(=O)n(C)c(=O)n2C	?	13µM	21µM	.	.	?
NC(=S)NN=Cc1cc(-c2cccc(N)c2)ccn1	/	3.7µM	4.1µM	.	/	/
O=C(CCc1nc2ccccc2[nH]1)N1CCC(c2noc(-c3ccncc3)n2)C1 (centres undefined)	/	/	/	.	/	/
COc1ccc(-c2nnc3n2CCN(C(=O)c2ccccc2F)C3)cc1	/	/	/	.	/	/
Cc1ccc(C)c(N2CCN(S(=O)(=O)c3c(C)noc3/C=C/N(C)C)CC2)c1	.	?	18µM	.	.	.
Cc1csc(CNc2ncnc3ccc(-c4ccc5c(c4)OCCO5)cc23)c1	?	/	/	8.91µM	/	/
c1ccc(-c2nnc3ccc(NC4CCCCC4)nn23)nc1	/	/	/	.	/	/
COc1ccc(NC(NC(=O)c2ccc(OC)cc2)C(Cl)(Cl)Cl)cc1 (centres undefined)	.	?	?	?	?	?
COc1ccc(CCn2c(C)nc3c(c(=O)c4ccccc4n3C)c2=O)cc1	?	?	5.8µM	?	.	.
CC(C)(C)c1ccc(C(=O)Nc2ccc(Cl)cc2F)cc1	/	/	/	.	/	/
Cc1cc(SCC(=O)NC(=O)NC(C)C)nc2ccccc12	/	/	/	.	/	/
CCOC(=O)c1sc2nc(SCC(=O)N(CC)CC)n(CCCN3CCCC3=O)c(=O)c2c1C	?	18µM	.	.	.	.
CN(C)S(=O)(=O)c1ccc(-c2nc(C#N)c(NCCCN3CCOCC3)o2)cc1	/	/	/	.	/	/
CCc1oc2ccccc2c1C(=O)c1cc(I)c(O)c(I)c1	/	?	?	13µM	.[10 µM]	.
